In the supplement of paper PMC11417369:
The full ranking holds about 25,000 sequences; the median of “ln(normalized median fluorescence intensity)” is about 9.7, and the highest 2% start at about 11. For the sample, the highest values were picked, then their nearest neighbours and some sequences at random.

tested on: PfAP2-HC AP2 domain (GST-tagged); experiment: gcPBM binding intensity (ln(normalized median fluorescence intensity)); higher = stronger DNA binding
Method in brief: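 Alexa488 anti-GST antibody, scanned at 488 nm, detected GST-tagged P. falciparum DNA-binding domains that had been expressed in E. coli and incubated for 1 h on an Agilent 4 × 180k array. The array carried primer-extended double-stranded 36-bp intergenic genomic probes and negative controls. Binding intensity is the highest Masliner-normalised natural-log median intensity across replicate spots of either orientation of each probe.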

Sequence | gcPBM binding intensity (ln)
AAGTATTATATATTTTGTACATATATAAAACCACAA [XGTACX_site5508] | 9.61
ATATAAAAAAATAATAAATAAATAAAAAGATTTCTT [XGTACX_negctrl_site110] | 9.65
TATTTTTATTTTCCTTCACACATTTTTTATATTTTT [CACACA_site5830] | 9.83
TTTAAAACCTTACATACACACAAATATATATATATA [CACACA_site677] | 10
AAAAAATTAAAAATACGTACATATATACATATATAT [XGTACX_site4621] | 9.71
TTTTTTTTTGAATACAGTACACAAGTGTTAAGTTTA [XGTACX_site7069] | 9.36
CAAGCACAGAAACACACACACACACCGACACAGACA [CACACA_site4359] | 10.9
ACCATATAAATAAACACACACACACCGATATATATA [CACACA_site5310] | 10.6
TAAAAATTGAAGCACACACACAAAAGAAATACAATA [CACACA_site1113] | 10.9
AAAAGAGAAATGGGCACACACACACCCATTATATAT [CACACA_site1530] | 10.2
AAAAAAAACATACATACACACACATAAATATATATA [CACACA_site8864] | 11.4
CACAGACACGGACACACACACATATATATATATATA [CACACA_site5248] | 10.4
CACACCCACAGACACACACACACATATATAATATAT [CACACA_site594] | 11.4
ATTTGGCAGAAACACACACACACACCCACCCACATA [CACACA_site589] | 10.5
AAAATACATAGACACACACACACACGGATATAAATA [CACACA_site7643] | 11.2
ATACAATACAAAAACACACACAAAAAAAGAAAAGGA [CACACA_site2156] | 10.4
ATGCTTTTGTCATGTGCACACACGTATATATTATAT [CACACA_site4163] | 10.3
GAATAATATGGACATACACACATATACATACATATA [CACACA_site2114] | 10.1
TACACGCATAGACACACACACACACGCATATAAATA [CACACA_site6446] | 11.3
AAATATTTATACCACACACACATACCTCTATTTGTA [CACACA_site6957] | 10.7
ATGCACTCATTGTGCACACGCATATTACGAAAAGAA [CACACA_site2638] | 9.86
TACAAATATGGACACACACACATATATATATATATA [CACACA_site4488] | 11.3
CAATATATTTGATTTACACACTTACAATGTATTTAA [CACACA_site5632] | 9.79
AATAAGTAACAAAATACACACATATATATAATTATA [CACACA_site1837] | 10.1
